TLR4 MyD88 comp = TLR4-MyD88 interaction inhibition in cells. HeLa CL3-4 TLR4/MyD88 BLA complementation, FRET ratio. inhibition, % at 8.4 µM. 200,000 tested, 0.18% active. AID 861; in the data active = inhibition above about 25%
ABHD5 PLIN5 PPI = ABHD5-PLIN5 protein interaction inhibition; Q00G26+Q8WTS1; Split G. princeps luciferase complementation, luminescence, 4 h; inhibition, % at 4 µM; 360,000 tested, 0.78% active; AID 602281;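 active = inhibition above the mean inhibition across every tested compound plus 3 SD, cut at about 22% in these data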
PRMT1 inh = PRMT1 (human) inhibition, primary screen. 370,000 tested, 1.3% active. AID 652257. recombinant PRMT1, activity-based probe fluorescence polarization. inhibition, % at 2.79 µM;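 active = inhibition above about 21% made by adding two undisclosed values, limit read from the data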
Target sequence (Q99873 whole entry, looked up): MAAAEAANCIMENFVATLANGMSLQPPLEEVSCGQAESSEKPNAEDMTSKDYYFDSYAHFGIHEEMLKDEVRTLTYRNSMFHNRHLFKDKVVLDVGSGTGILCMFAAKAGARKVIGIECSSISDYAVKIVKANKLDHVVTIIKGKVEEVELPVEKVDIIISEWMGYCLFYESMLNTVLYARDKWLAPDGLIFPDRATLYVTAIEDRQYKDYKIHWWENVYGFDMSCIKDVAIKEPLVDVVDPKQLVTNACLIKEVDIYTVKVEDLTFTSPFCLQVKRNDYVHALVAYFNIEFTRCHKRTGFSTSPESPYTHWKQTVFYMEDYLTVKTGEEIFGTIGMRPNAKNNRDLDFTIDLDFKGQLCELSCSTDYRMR
NOD2 RIPK2 PPI = NOD2-RIPK2 protein interaction inhibition; O43353; CHO BLA complementation NOD2-RIPK2, CCF4 ratio; inhibition, % at 4.98 µM; 360,000 tested, 0.38% active; in the data active = inhibition above about 21%
TLR9-MyD88 inh = inhibitors of human TLR9-MyD88 binding | inhibition, % at 4.98 µM | CHO BLA complementation TLR9-MyD88, CCF4 FRET ratio | 340,000 tested, 0.21% active;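 active = inhibition above the mean over all tested compounds plus 3 SD, cut at about 21% in these data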
rCAG RNA binder = molecules binding r(CAG) RNA repeats; r(CAG) RNA repeat, TO-PRO-1 dye displacement fluorescence; 370,000 tested, 1.3% active; inhibition, % at 3 µM;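 active = inhibition above the plate cutoff, the mean of all test compounds on that plate plus 3 SD, cut at about 35% in these data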;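 note: higher means more dye released from RNA so lower well fluorescence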
PRMT1 inh conf = PRMT1 (human) inhibition, FP confirmation | shares compounds with PRMT1 inh | AID 687036 | inhibition, % at 2.79 µM | recombinant His-PRMT1, activity-based probe fluorescence polarization | 3,300 tested, 42% active;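 active = mean inhibition across replicates above the hit cutoff derived for the earlier primary screen, cut at about 22% in these data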
A number is an active result; . = inactive; / = no result shown. Compounds with a hit are over-represented: about 3.3% of the library has one in this group of screens.

SMILES	TLR4 MyD88 comp	ABHD5 PLIN5 PPI	PRMT1 inh	NOD2 RIPK2 PPI	TLR9-MyD88 inh	rCAG RNA binder	PRMT1 inh conf
CCOC(=O)Cc1csc(NC(=O)c2cc(=O)c3ccccc3o2)n1	.	.	.	.	.	.	/
S=C1Nc2ccccc2CS1	/	.	.	.	.	.	/
CC(=O)NC1C(=O)N=C(SCC(=O)Nc2ccc(C(F)(F)F)cc2Cl)NC1=O (stereo not given)	.	.	38	.	.	.	.
O=C1NC(=O)/C(=C\c2ccc(Br)o2)S1	/	.	43	.	.	.	.
CC1(C)Cc2c(C#N)c(N)sc(=S)c2CS1	.	.	31	.	.	.	41
CC[n+]1c(/C=C(/C)SC)sc2ccccc21	.	.	96	.	.	.	24
Nc1nc(N)c2c(ccc3c2ccn3Cc2cccc([N+](=O)[O-])c2)n1	/	.	.	.	/	.	/
COc1ccc(-c2csc(NC(=O)CSc3nc(C)cs3)n2)cc1	.	.	.	.	.	.	/
COc1ccccc1Cc1c(-c2cccc(Cl)c2)nc2c3ccccc3ccn12	/	/	.	/	/	.	/
CC1=C(O)C(=O)C(C2=C(O)C(=O)C(C)=C(O)C2=O)=C(O)C1=O	/	.	29	.	.	.	34
CCN1CCN(C(=S)c2ccc(OC)cc2)CC1	.	.	48	.	.	.	37
CC(=O)OCC1=C(C(=O)O)N2C(=O)C(NC(=O)c3ccc(COc4cccc(Cl)c4Cl)o3)C2SC1 (stereo not given)	.	.	36.8	.	.	.	.
COc1ccc(/C=N/NC(=O)COc2cc(C)cc(C)c2)cc1COC(C)=O	.	.	.	.	.	.	/
COc1ccc(-c2nc(CSCC(=O)NC3CCCc4ccccc43)c(C)o2)cc1 (stereo not given)	.	.	29.3	.	.	.	26.5
CCC(=O)NNc1nc2c(F)cccc2s1	.	.	48.6	.	.	.	.
COc1ccc2sc(SCCCS(=O)(=O)O)[n+](CCCS(=O)(=O)[O-])c2c1	.	.	58.0	.	.	.	59.0
Cc1ccc[n+](-c2[nH]c(=O)sc2/C=N/N=C(\[O-])CCn2c3ccccc3c3ccccc32)c1	/	.	.	.	.	.	/
Cc1cccc(C(O)c2ncc(-c3cccc(C(F)(F)F)c3)[nH]2)c1C (stereo not given)	/	.	.	.	/	.	/
Cc1cc(Cl)ccc1OCc1n[nH]c(=S)n1C1CCCCC1	.	.	25.8	.	.	.	.
O=c1cc(N2CCN(c3ccc(F)cc3)CC2)[nH]c(=O)n1C1CCCCC1	.	.	.	.	.	.	/
O=C(O)/C(=C\c1cccc(F)c1)c1ccc(S(=O)(=O)N2CCCC2)s1	/	.	.	.	.	.	/
CC(=Nc1ccccc1)c1sc2ccccc2c1O	.	.	33	.	.	.	32
O=S(=O)(Nc1ccc(O)c(NS(=O)(=O)c2ccccc2)c1)c1ccccc1	/	.	31.2	.	.	.	.
CCN(CC(=O)NCc1cccs1)CC(=O)Nc1cccc(S(N)(=O)=O)c1	/	.	44	.	.	.	.
Cc1ccsc1C(=O)NNC(=O)c1ccncc1	/	.	31	.	.	.	.
SMILES	TLR4 MyD88 comp	ABHD5 PLIN5 PPI	PRMT1 inh	NOD2 RIPK2 PPI	TLR9-MyD88 inh	rCAG RNA binder	PRMT1 inh conf
CCCCCCn1c(-c2cccs2)n[nH]c1=S	.	.	41	.	.	.	.
COc1cc(/C=C2\SC(=S)N(NC(=O)c3ccc(O)c(OC)c3)C2=O)ccc1O	/	.	.	.	.	.	/
Cc1sc(NC(=O)c2ccccc2)c(C(=O)c2ccccc2)c1C	.	.	30	.	.	.	.
CN(CCO)c1cccc2c1S(=O)(=O)N(Cc1cn(Cc3ccccc3C(F)(F)F)nn1)Cc1ccccc1O2	/	/	.	/	/	.	/
CCN(CC)c1ccc(/C=C(/C#N)c2nc3ccccc3[nH]2)c(OC(C)C)c1	.	.	41	.	.	.	.
CCOC(=O)CSC(=S)NC(=O)c1ccc(OC)cc1	.	.	27.3	.	.	.	99.8
O=C(CSc1nc2ccccc2s1)Nc1cc(C(=O)O)cc(C(=O)O)c1	.	.	42	.	.	.	58
CN(C)CCNc1ccc2ncn3c4ccc(O)cc4c(=O)c1c23	/	.	67	.	.	.	88
CCCCCCCCCC(=O)N[C@@H]1c2cc(OC)c(OC)cc2C[C@H]1OCc1ccccc1	/	.	.	.	.	.	/
Cc1ccc2oc(=O)c3cnn(CC(=O)Nc4cc(-c5cccc(F)c5)no4)c3c2c1	.	.	.	.	.	.	/
O=C(O)/C=C/C(=O)Nc1ccc(OC(F)(F)F)cc1Br	/	.	50	.	.	.	.
CCCOc1ccc(/C=c2\sc3nc(-c4ccco4)nn3c2=O)cc1OCC	.	.	.	.	.	.	/
c1ccc(CN2CC[C@@H](Nc3nccn4ccnc34)C2)cc1	/	.	.	.	/	.	/
CCOC(=O)C1=C(C)Nc2ccc(C)cc2S1	.	.	41.7	.	.	.	.
COc1ccc(C(=O)Nc2cc(C(=O)c3ccccc3)c(C)oc2=O)cc1	.	37	57	.	.	.	.
CC(=O)Nc1ccc(OS(=O)(=O)c2cc(Cl)ccc2C)cc1	.	.	.	.	.	.	/
Cc1ccc(Cn2cc(CN3[C@H](CC(C)C)COc4cc(Br)ccc4S3(=O)=O)nn2)cc1	/	/	.	/	/	.	/
C[C@H](O)[C@@H]1C(=O)N2CCc3c([nH]c4ccccc34)[C@@H]2C[C@@H]1N(C)Cc1ccc2c(c1)OCO2	/	.	.	.	.	.	/
ClCC1NCC(c2ccccc2Cl)c2c1[nH]c1ccccc21 (stereo not given)	.	.	.	.	.	.	/
COc1ccc(-c2nc3ccccc3nc2-c2ccc(OC)cc2)cc1	/	.	.	.	.	.	/
NC1=NC(=O)/C(=C/c2ccc(Cl)cc2Cl)S1	/	.	.	.	.	.	/
O=C(NC(Cc1ccccc1)C(=O)N1CCN(c2ccc(F)cc2)CC1)c1ccccc1 (stereo not given)	/	.	.	.	.	.	/
COc1ccccc1N1CCN(C(=O)CSc2nc3ccccc3o2)CC1	.	.	.	.	.	.	/
CCOC(=O)c1ccc(N=c2ssnc2Cl)cc1	.	.	78	.	.	.	89
N#Cc1ccc(N=c2ssnc2Cl)cc1	.	.	91	.	.	.	97
O=C(CSc1nnc(-c2ccco2)o1)c1ccccc1	.	.	.	.	.	.	/

Bioassay records: PubChem BioAssay, The Scripps Research Institute Molecular Screening Center
